Laboratory results: PubChem BioAssay AID1220 (Sanford-Burnham Center for Chemical Genomics, 2008)
In all, about 190,000 compounds went through this assay and about 1,300 (0.68%) were called active. No stated cut-off is given here; in the data, active means inhibition above about 50%; inactive means the rest. Only a selection was taken, and actives are over-represented in it overall.

Target: Mannose-6-phosphate isomerase (Homo sapiens) (UniProt P34949)
Assay: human PMI inhibitors, high substrate, primary screen, biochemical, fluorescence intensity, high mannose 6-phosphate (AID 1220)
Settings: recombinant PMI enzyme, coupled fluorescence intensity; at 20 µM; stronger effect = higher value

Chain of Mannose-6-phosphate isomerase (Homo sapiens) (P34949 whole entry, looked up): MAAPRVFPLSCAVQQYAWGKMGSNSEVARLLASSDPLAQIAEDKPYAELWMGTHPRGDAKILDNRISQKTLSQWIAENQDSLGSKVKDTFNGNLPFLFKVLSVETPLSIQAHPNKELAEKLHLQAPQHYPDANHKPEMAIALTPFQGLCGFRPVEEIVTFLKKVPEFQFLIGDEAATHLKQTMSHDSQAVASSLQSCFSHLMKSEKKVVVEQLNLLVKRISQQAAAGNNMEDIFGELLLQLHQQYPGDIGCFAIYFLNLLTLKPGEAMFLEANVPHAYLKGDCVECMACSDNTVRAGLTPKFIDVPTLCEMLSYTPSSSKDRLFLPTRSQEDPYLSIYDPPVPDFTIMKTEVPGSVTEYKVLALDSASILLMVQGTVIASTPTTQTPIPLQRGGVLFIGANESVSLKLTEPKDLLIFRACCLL

inhibition, inactive:
O=C1CC(c2ccc(F)cc2)CC2=C1C=Nc1ccccc1N2 (stereo unspecified) -4.8%, O=C(CNc1ccccc1)c1ccc([N+](=O)[O-])cc1 -90.7%, CCCCOc1ccc(C(=S)N2CCC(C(N)=O)CC2)cc1 9.1%, O=C(Cc1ccccc1)N/N=C/c1cccs1 4.5%, COc1ccc2c(c1)C1=NN(/C(C)=C\C(C)=O)C(c3ccccc3)C1CC2 (stereo unspecified) 47.7%, Cc1cc(C(F)F)n2nc(C(=O)Nc3ccccc3Br)nc2n1 -3.5%, Cc1cccc(C)c1NC(=O)C(=O)c1cn(C)c2ccccc12 -8.1%, COc1ccccc1OCC(=O)Nn1c(=S)[nH]c2ncccc2c1=O -3.7%, COc1ccc(NC(=S)Nc2ccc(N(C)C(C)=O)cc2)cc1 17.5%, O=C1C2C3C=CC(CC3)C2C(=O)N1/N=C/c1ccc(O)c(O)c1 (stereo unspecified) -11.1%, CN(/N=C/c1ccc([N+](=O)[O-])o1)c1ccccc1 -3.1%, C=CCN(CC=C)C(=S)Nc1ccc(OC)c(OC)c1 20.1%, O=C(O)COc1ccc(/C=N/NC(=O)C2CCCN2S(=O)(=O)c2ccc(Cl)cc2)cc1 (stereo unspecified) -3.5%, COc1ccc2nc(C(C)O)[nH]c2c1 (stereo unspecified) 13.3%, O=C(OCCN1CCOCC1)c1cccs1 9%, O=C(NC1CCCCC1)C1CCN(S(=O)(=O)c2cccs2)CC1 5.6%, CC(=O)Oc1ccc2c(c1)c(C(C)=O)c(C)n2C -2.9%, O=C(Cc1c(F)cccc1Cl)NC1=NCCS1 9.7%, CCN(CC)c1ccc(N2C(=O)c3ccccc3C2=O)cc1 4.2%, COC1=C(c2ccccc2)C(=O)c2ccccc2C1=O -57.4%, O=C(/C(=N/N=C/c1ccc(O)c(O)c1)c1ccccc1)c1ccccc1 24.9%

inhibition, active:
NC(=O)C1=C[C@H](c2ccc(Br)cc2)C[C@H](OCc2ccc(CO)cc2)O1 51%, CN1C(=O)C(Cl)(Cl)C(=O)c2ccccc21 68.4%, Oc1cccc(C(Nc2nccs2)c2ccc3cccnc3c2O)c1 (stereo unspecified) 57.6%, CCOC(=O)c1cnc2ccc(OCC)cc2c1NCc1cccnc1 62.8%, CCCCn1c(=O)[nH]c2nc3cc(N)ccc3nc2c1=O 52.5%
